Laboratory results: PubChem BioAssay (EPA / NIEHS)
“And” between values parts separate entries of the source, which are not always exact repeats. Equal entries are not always repeated. Where a structure was tested more than once in an assay, its records may differ in their call. The source made the active and inactive calls. Rule for the calls, unless noted: active = hit-call score of the fitted dose curve at least 0.9, where 1 is the maximum; inactive = score below 0.9.

Key:
[1] = CCTE_Shafer_MEA_dev_per_burst_interspike_interval: CCTE's Neural Network Formation Assay for Burst Interspike Interval, Shafer Lab (AID 2284044);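 note: mean spike spacing inside bursts as AUC over recordings on days 5 7 9 12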;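 for AC50: potency for a decrease of within-burst interspike interval below DMSO level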
Summary of the method: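 Neurons from rat cortex plated onto PEI-coated MEA wells with laminin […] at 1.5 x 10^5 cells/well, then treated from day 0. Media and compound fully replaced on DIV 5 and 9. Extracellular spontaneous firing recorded four times; interspike interval per burst summarised as AUC.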

[2] = CCTE_Shafer_MEA_dev_burst_duration_mean: CCTE's Neural Network Formation Assay for Mean Burst Duration, Shafer Lab (AID 2284045);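 for AC50: curve fitted for loss meaning shorter burst duration than DMSO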
Summary of the method: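 Primary rat cortical neurons on 48-well 16-electrode MEA plates, exposed from day 0 with renewal at DIV 5 and 9; spontaneous activity recorded on days 5, 7, 9, 12. Well-mean burst duration across bursting electrodes, collapsed as trapezoidal AUC; DMSO baseline.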

[3] = CCTE_Shafer_MEA_dev_interburst_interval_mean: CCTE's Neural Network Formation Assay for Mean Interburst Interval, Shafer Lab (AID 2284046);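 note: well-mean interburst interval of bursting electrodes as AUC over four recording days; curve fitted for decrease in interburst interval relative to DMSO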
Summary of the method: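 Primary rat cortical neurons on PEI-coated 48-well MEA plates (laminin added with cells at plating) (16 electrodes/well), exposed from plating day 0 with renewal at DIV 5 and 9. Mean inter-burst interval averaged over bursting electrodes, AUC across days 5, 7, 9, 12; DMSO baseline.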

[4] = CCTE_Shafer_MEA_dev_inter_network_spike_interval_mean: CCTE's Neural Network Formation Assay for Mean Inter-network Spike Interval, Shafer Lab (AID 2284047);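 for AC50: potency for a decrease in mean inter-network spike interval below DMSO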
Summary of the method: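 Mean time between consecutive network-spike peaks, recorded extracellularly (adaptive spike detection) on DIV 5, 7, 9 and 12, summarized as trapezoidal AUC. Rat cortical cultures on MEAs dosed continuously days 0–12, re-dosed at feeds; loss-of-signal fit relative to DMSO.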

[5] = CCTE_Shafer_MEA_dev_network_spike_number: CCTE's Neural Network Formation Assay for Number of Network Spikes, Shafer Lab (AID 2284048);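 note: synchronized bursts across electrodes counted on days 5 7 9 12 and integrated as AUC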;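 for AC50: fit as a loss of signal meaning fewer network spikes than DMSO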
Summary of the method: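 Primary rat cortical neurons on PEI/laminin 48-well MEA plates, dosed from plating day 0 for 12 days, renewed at DIV 5 and 9. Network spike counts recorded DIV 5, 7, 9, 12, collapsed as trapezoidal AUC; DMSO baseline.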

[6] = CCTE_Shafer_MEA_dev_network_spike_peak: CCTE's Neural Network Formation Assay for Mean Number of Electrodes in Network Spike, Shafer Lab (AID 2284049);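 for AC50: fitted for loss of signal meaning fewer electrodes in network spikes than DMSO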
Summary of the method: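 Network-spike peak electrode count from recordings on days 5, 7, 9 and 12 was combined as trapezoidal area under the curve. Rat cortical cultures were treated continuously from plating, with compound renewed at each feed (DIV 5, 9); fits versus DMSO.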

[7] = CCTE_Shafer_MEA_dev_spike_duration_mean: CCTE's Neural Network Formation Assay for Mean Spike Duration, Shafer Lab (AID 2284051);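 note: mean network spike duration pooled as area under curve over DIV 5 to 12 recordings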;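 for AC50: potency for a decrease in mean network spike duration versus DMSO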
Summary of the method: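 Spontaneous activity was recorded on days 5, 7, 9 and 12 from rat cortical cultures grown on microelectrode arrays and dosed continuously from day 0, with media and compound renewed after the DIV 5 and 9 recordings. Network-spike duration was collapsed by area under the curve.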

[8] = CCTE_Shafer_MEA_dev_per_network_spike_spike_number_mean: CCTE's Neural Network Formation Assay for Mean Number of Spikes in a Network Spike, Shafer Lab (AID 2284053);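 for AC50: fitted as decrease in spikes per network spike relative to DMSO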
Summary of the method: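 Mean spike count within each network spike, taken in a 0.05 s window at its peak, was recorded on days 5, 7, 9 and 12 and integrated as trapezoidal area under the curve. Rat cortical cultures on MEA plates received continuous compound from day 0, refreshed at medium changes on DIV 5 and 9.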

[9] = CCTE_Shafer_MEA_dev_network_spike_duration_std: CCTE's Neural Network Formation Assay for Standard Deviation of Network Spike Duration, Shafer Lab (AID 2284052);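 note: hits are decreases in network spike duration SD versus DMSO vehicle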
Summary of the method: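 Network spike duration variability was collapsed across recordings on days 5, 7, 9 and 12 by trapezoidal area-under-curve and fitted downward against DMSO. Cultures were rat cortical neurons on PEI-coated MEA plates, dosed continuously from plating, refed with compound DIV 5/9.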

[10] = system: DIO2 (gene 1734); assay: CCTE_GLTED_hDIO2: CCTE's human Deiodinase 2 (DIO2) Inhibition Assay, Great Lakes Toxicology and Ecology Division (GLTED) Lab (AID 2284050; active = hit-call score of the fitted dose curve at least 0.9, where 1 is the maximum)
Summary of the method: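 Cell-free human DIO2 enzyme was incubated with test chemical for 3 h; iodide liberated from substrate was then quantified by the Sandell-Kolthoff reaction (absorbance), run in triplicate. Loss of signal versus DMSO baseline indicated inhibition.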

Measured: AC50

ClC(Cl)=C(c1ccc(Cl)cc1)c1ccc(Cl)cc1
inactive: [2] | [4]
active: [1] 7.73 µM | [3] 7.75 µM | [5] 1.23 µM | [6] 4 µM | [7] 3.8 µM | [8] 3.63 µM

c1cc2ccc3cccc4ccc(c1)c2c34
inactive: [1] | [2] | [3] | [4] | [5] | [6] | [7] | [9] | [8]

Clc1ccc(C(c2ccccc2Cl)C(Cl)(Cl)Cl)cc1 (stereo not given)
inactive: [1] | [2] | [4] | [9]
active: [3] 7.78 µM | [5] 2.71 µM | [6] 2.73 µM | [7] 2.76 µM | [8] 0.215 µM

O=S(=O)(O)C(F)(F)C(F)(F)C(F)(F)C(F)(F)F
active: [6] 15 µM | [7] 50 µM | [8] 14.2 µM
inactive: [1] | [2] | [3] | [4] | [5] | [6] | [7] | [9] | [8]

CO/C=C(/C(=O)OC)c1ccccc1COc1cccc(C(F)(F)F)n1
active: [1] 594 nM and 761 nM | [2] 231 nM and 490 nM | [3] 534 nM and 582 nM | [4] 364 nM and 752 nM | [5] 179 nM and 398 nM | [6] 212 nM and 741 nM | [7] 212 nM and 454 nM | [9] 246 nM and 245 nM | [8] 218 nM and 739 nM

Oc1ccc(C(c2ccc(O)cc2)(C(F)(F)F)C(F)(F)F)cc1
inactive: [1] | [2] | [3] | [4] | [5] | [7] | [9] | [8]
active: [6] 16.9 µM and 18.5 µM | [10] 128 µM | [7] 9.95 µM

O=C(O)C(F)(F)C(F)(F)C(F)(F)C(F)(F)C(F)(F)C(F)(F)C(F)(F)C(F)(F)C(F)(F)F
active: [10] 100 µM and 71.6 µM

COc1ccc(O)c(C(C)(C)C)c1
inactive: [1] | [2] | [3] | [4] | [5] | [6] | [7] | [9] | [8]

ClC1=C(Cl)[C@]2(Cl)[C@@H]3[C@H]4C[C@H]([C@@H]5O[C@H]45)[C@@H]3[C@@]1(Cl)C2(Cl)Cl
inactive: [1] | [2] | [3] | [5] | [6] | [7] | [9] | [8]

CCC(C)(c1ccc(O)cc1)c1ccc(O)cc1
active: [6] 10 µM | [7] 10 µM
inactive: [1] | [2] | [3] | [4] | [5] | [9] | [8]

NS(=O)(=O)C(F)(F)C(F)(F)C(F)(F)C(F)(F)C(F)(F)C(F)(F)C(F)(F)C(F)(F)F
active: [6] 26.7 µM | [7] 23.3 µM | [8] 15 µM
inactive: [1] | [2] | [3] | [4] | [5] | [6] | [7] | [9] | [8]

ClC1=C(Cl)[C@]2(Cl)[C@@H]3[C@@H]4C[C@@H]([C@H]5O[C@@H]45)[C@@H]3[C@@]1(Cl)C2(Cl)Cl
inactive: [2] | [3] | [4] | [8]
active: [1] 4.03 µM | [5] 0.492 µM | [6] 10.8 µM | [7] 23.9 µM | [9] 3.38 µM

CC#Cc1cc(C)nc(Nc2ccccc2)n1
active: [10] 22.2 µM

ClC1=C(Cl)[C@]2(Cl)[C@@H]3[C@@H](Cl)[C@H]4O[C@H]4[C@@H]3C1(Cl)C2(Cl)Cl
inactive: [2] | [3] | [4] | [9]
active: [1] 15 µM | [5] 2.98 µM | [6] 25 µM | [7] 25.9 µM | [8] 27.1 µM

O=C(O)C(F)(F)C(F)(F)C(F)(F)C(F)(F)C(F)(F)F
inactive: [1] | [2] | [3] | [4] | [5] | [6] | [7] | [9] | [8]

CCCCCCCCCc1ccc(O)cc1
active: [10] 136 µM

O=S(=O)(O)C(F)(F)C(F)(F)C(F)(F)C(F)(F)C(F)(F)C(F)(F)F
inactive: [1] | [2] | [3] | [4] | [5] | [6] | [7] | [9] | [8]
active: [6] 9.07 µM

C=CC(N)=O
inactive: [1] | [2] | [3] | [4] | [5] | [6] | [7] | [9] | [8]

Clc1ccc(C(Cl)(Cl)Cl)cc1
active: [10] 61.7 µM

CCCCCCCCCC[N+](C)(C)CCCCCCCCCC
active: [10] 62.7 µM

CCOP(=S)(OCC)SCSC(C)(C)C
inactive: [1] | [2] | [4] | [5] | [9]
active: [1] 17.4 µM | [2] 23.5 µM | [3] 23 µM and 28.4 µM | [5] 18.9 µM | [6] 23.1 µM and 13.9 µM | [7] 13.9 µM and 21.9 µM | [9] 16.2 µM | [8] 23.4 µM and 17.1 µM

O=C(O)C(F)(F)C(F)(F)C(F)(F)C(F)(F)C(F)(F)C(F)(F)C(F)(F)C(F)(F)F
inactive: [1] | [2] | [3] | [4] | [5] | [6] | [7] | [9] | [8]
active: [10] 46.1 µM
